This is an account of results in PubChem BioAssay.

Calls of active or inactive are those of the source.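 How the source made its calls, unless noted: active means fluorescence slope higher than the sample average by over 3 SD (cut at about -0.22 in these data, passing the limit was not always enough); inactive means the rest.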

The nature of assay [1]: inhibitors of TNFa-induced NFkB p65 translocation, primary screen, imaging, HUVEC, MLSMR starter and 10KST1 sets (AID 438;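 active means inhibition above 20% together with a positive visual image hit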;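 further: compound added about 3h40 before a 20 min TNFalpha stimulation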;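 on inhibition: signal is the nuclear over cytoplasmic p65 intensity ratio per well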). The conditions noted are these: HUVEC TNFa-induced p65 nuclear translocation; cell count: measured here: nuclei count (cytotoxicity indicator), at 2.08 µM; inhibition: at 2 µM, stronger effect = higher value, 0% TNFa-plus-vehicle, 100% no-TNFa wells.
Assay [2] can be described thus: reduction of polyQ htt aggregates in cells – imaging, exon1htt(103Q)mCFP cells, high-content imaging, primary screen (AID 483;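 active means visual image review flags a hit and inhibition of aggregation exceeds 20%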;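 further: compound exposure lasted 3 days before fixation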;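 on nuclei count: percent of the per-plate median nuclei count of sample wells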). The conditions noted are these: exon1htt(103Q)mCFP cell line, aggregate imaging, at 2 µM; inhibition of aggregation: stronger effect = higher value; nuclei count: measured here: cell count, toxicity.
A short description of assay [3]: endothelial E-selectin expression blockers – imaging, HUVEC, immunofluorescence, MLSMR starter and 10KST1 sets, primary screen (AID 487;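 active means visually confirmed hit in the image check and inhibition above 20%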;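 on inhibition: signal is fraction of cell area covered by stained E-selectin grains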;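 on nuclei count: 100% = median nuclei count of all wells on the same plate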). The conditions noted are these: HUVEC TNFalpha-induced E-selectin immunofluorescence imaging, at 2 µM; inhibition: stronger effect = higher value; nuclei count: measured here: cell number, toxicity.
The target of assay [4] is Voltage-gated potassium channel subunit beta-2 (Rattus norvegicus) (UniProt P62483). Kind of assay: inhibitors of rat Kvbeta2 reductase activity – biochemical, NADPH fluorescence, primary screen (AID 622).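 Further: slope of raw intensity against log time taken from 70 to 1610 s.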 The conditions noted are these: recombinant KvBeta, 4-cyanobenzaldehyde reduction, at 10 µM, stronger effect = higher value.
For assay [5] the target is unchanged. Kind of assay: enhancers of rat Kvbeta2 NADPH turnover – biochemical, NADPH fluorescence, primary screen (AID 623;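 active means NADPH fluorescence slope more negative than the mean of all samples by about 3 SD, 99.7% confidence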;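 further: fluorescence intensity change per second fitted from 20 to 320 s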). The conditions noted are these: Recombinant KvBeta, NADPH fluorescence decrease slope, 10 min; at 10 µM; stronger effect = lower value.
Assay [6] addresses Alpha-2C adrenergic receptor (Homo sapiens) (UniProt P18825). Kind of assay: compounds altering alpha2C-coupled GIRK flux – cell-based, HEK293 alpha2C/GIRK1/2, thallium flux, primary screen (AID 624;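 active means fluorescence slope after compound addition differing from the mean of all screened samples at 99.7% confidence, in either direction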;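 further: slope of fluorescence ratio to pre-addition baseline per second over 15 to 24 s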). The conditions noted are these: thallium flux BTC fluorescence, at 10 µM, actives lie on both sides.
A short description of assay [7]: blockers of RIG-like receptor reporter activation – cell-based, Sendai virus stimulus, luciferase, 10K MLSCN set, TLR/RLR signaling modifier project, primary screen (AID 602276;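 active means inhibition at or above 50% at 10 µM; inactive means inhibition below 50%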;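 further: firefly luciferase from ISG56 promoter only with Renilla not read in this screen; 0% = Sendai virus plus DMSO and 100% = medium plus DMSO without virus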). The conditions noted are these: HEK293 RL24 IRF3 luciferase reporter, at 10 µM, stronger effect = higher value.
Assay [8] can be described thus: TLR3 IRF3 reporter activation blockers – cell-based, poly I:C stimulus, luciferase, 10K MLSCN set, primary screen (AID 602277;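 active means inhibition of the reporter signal at or above 50%; inactive means inhibition below 50%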). The conditions noted are these: HEK293-TLR3 RL24 IRF3 luciferase reporter, at 10 µM, stronger effect = higher value.

Voltage-gated potassium channel subunit beta-2 (Rattus norvegicus), sequence (P62483 whole entry, looked up): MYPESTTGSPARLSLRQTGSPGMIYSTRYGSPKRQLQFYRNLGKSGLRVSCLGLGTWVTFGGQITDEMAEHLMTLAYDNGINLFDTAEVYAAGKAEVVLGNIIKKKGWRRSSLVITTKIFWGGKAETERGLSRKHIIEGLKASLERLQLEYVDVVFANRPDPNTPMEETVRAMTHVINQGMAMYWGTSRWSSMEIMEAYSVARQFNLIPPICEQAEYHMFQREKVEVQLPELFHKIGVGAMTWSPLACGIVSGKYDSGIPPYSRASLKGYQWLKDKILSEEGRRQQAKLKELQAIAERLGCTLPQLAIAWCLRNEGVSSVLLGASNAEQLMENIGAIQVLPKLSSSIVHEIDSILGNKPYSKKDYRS
Alpha-2C adrenergic receptor (Homo sapiens), sequence (P18825 whole entry, looked up): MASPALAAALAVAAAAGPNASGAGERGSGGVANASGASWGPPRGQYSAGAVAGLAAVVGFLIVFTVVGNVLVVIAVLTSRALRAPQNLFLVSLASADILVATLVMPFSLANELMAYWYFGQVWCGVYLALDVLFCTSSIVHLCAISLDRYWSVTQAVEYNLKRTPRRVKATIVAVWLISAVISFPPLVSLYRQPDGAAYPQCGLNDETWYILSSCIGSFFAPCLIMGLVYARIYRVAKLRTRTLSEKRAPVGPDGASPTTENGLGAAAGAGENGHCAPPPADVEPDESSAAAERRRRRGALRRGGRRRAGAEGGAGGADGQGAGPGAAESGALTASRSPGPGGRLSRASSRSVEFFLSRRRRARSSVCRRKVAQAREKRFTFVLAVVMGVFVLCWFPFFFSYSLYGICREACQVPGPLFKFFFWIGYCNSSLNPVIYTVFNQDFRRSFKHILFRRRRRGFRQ

Take `COC(=O)c1cc(-c2c(C)oc3cc(O)ccc3c2=O)c(C)o1`: in assay [1], the cell count came to 609. For the same compound, the inhibition in assay [1] was -2.2% (inactive); in assay [3], -117% (inactive); in assay [7], 4.96% (inactive); in assay [8] it was 1.06% (inactive). Besides, the inhibition of aggregation in assay [2] was -24% (inactive). Also, the nuclei count was 114% in assay [2] and 167% in assay [3]. Further, the fluorescence slope in assay [4] was -0.129 (active). For the same compound, in assay [5], the NADPH fluorescence slope is 2.7e-05 (inactive). For the same compound, the slope in assay [6] was 0.0074 (inactive).
As to `COc1ccc(C(CNC(=O)c2ccc(OCC3CCCO3)cc2)N2CCOCC2)cc1` (centres undefined), the cell count in assay [1] was found to be 666. The inhibition in assay [1] is 0.6% (inactive); in assay [3], 7.9% (inactive); in assay [7], 15.9% (inactive); in assay [8], 20.4% (inactive). Moreover, the inhibition of aggregation in assay [2] is -1.9% (inactive). Further, the nuclei count in assay [2] came to 86.2%; in assay [3], 112%. Moreover, in assay [4], the fluorescence slope is -0.49 (inactive). Further, the NADPH fluorescence slope in assay [5] is -4e-05 (inactive). Moreover, the slope in assay [6] is 0.00447 (inactive).
In the case of `CCc1ccc(NC(=O)CS(=O)CC(=O)NCC2OCCc3ccccc32)cc1` (centres undefined), the cell count in assay [1] stood at 698. Moreover, the inhibition in assay [1] is -4.5% (inactive); in assay [3], -119% (inactive); in assay [7], 9.39% (inactive); in assay [8], 13.4% (inactive). Also, the inhibition of aggregation in assay [2] was 6.4% (inactive). Further, the figures for the nuclei count in assay [2] and in assay [3] were 102% and 114%, respectively. Moreover, in assay [4], the fluorescence slope was -0.415 (inactive). The NADPH fluorescence slope in assay [5] was -3.6e-05 (inactive). In addition, the slope in assay [6] is 0.00515 (inactive).
Regarding `CCCNS(=O)(=O)c1ccc(OCC(=O)NCc2ccco2)cc1`, in assay [1], the cell count worked out at 603. For the same compound, the inhibition is 11.7% (inactive) in assay [1], -76.7% (inactive) in assay [3], -6.02% (inactive) in assay [7] and -17.4% (inactive) in assay [8]. Besides, the inhibition of aggregation in assay [2] is -6% (inactive). In addition, the figures for the nuclei count in assay [2] and in assay [3] were 110% and 126%, respectively. For the same compound, the fluorescence slope in assay [4] was -0.478 (inactive). For the same compound, the NADPH fluorescence slope in assay [5] was 8.5e-05 (inactive). The slope in assay [6] was 0.00584 (inactive).
Regarding `COC(=O)c1cc(OC)c(OC)cc1NC(=O)c1ccc(Br)o1`, the cell count in assay [1] was determined as 296. In addition, the inhibition in assay [1] was -7.2% (inactive); in assay [3] it was -91.3% (inactive); in assay [7], 2.63% (inactive); in assay [8], -5.12% (inactive). Moreover, in assay [2], the inhibition of aggregation was -7.5% (inactive). For the same compound, the nuclei count in assay [2] stood at 95.4%; in assay [3], 103%. In assay [4], the fluorescence slope is -0.312 (inactive). In assay [5], the NADPH fluorescence slope was -4.6e-05 (inactive). Besides, in assay [6], the slope was 0.00764 (inactive).
With `Cc1cn2c(-c3ccc(Cl)cc3)nnc2s1`, the cell count in assay [1] stood at 752. Moreover, the inhibition in assay [1] was -1.6% (inactive); in assay [3], -81% (inactive); in assay [7] it was 6.2% (inactive); in assay [8] it was 12.3% (inactive). The inhibition of aggregation in assay [2] was 17.6% (inactive). Further, the nuclei count in assay [2] stood at 98%; in assay [3], 109%. In addition, the fluorescence slope in assay [4] was -0.563 (inactive). Moreover, the NADPH fluorescence slope in assay [5] is -4.1e-05 (inactive). Further, in assay [6], the slope is 0.00702 (inactive).
Take `O=C(O)c1cc2c(s1)CCCC2`: in assay [1], the cell count worked out at 473. Further, the inhibition is 6.3% (inactive) in assay [1], 15.7% (inactive) in assay [3], 4.53% (inactive) in assay [7] and 8.58% (inactive) in assay [8]. Further, the inhibition of aggregation in assay [2] is 8.1% (inactive). Also, the nuclei count in assay [2] amounted to 100%; in assay [3], 111%. Further, the fluorescence slope in assay [4] is -0.383 (inactive). Moreover, the NADPH fluorescence slope in assay [5] was -2.9e-06 (inactive). In addition, the slope in assay [6] is 0.00578 (inactive).
Turning to `O=C(NCc1cccnc1)C1CCCN(S(=O)(=O)c2ccc(Cl)cc2)C1` (centres undefined), in assay [1], the cell count worked out at 638. Besides, the inhibition is -48% (inactive) in assay [1], -19.2% (inactive) in assay [3], -7.82% (inactive) in assay [7] and -2.22% (inactive) in assay [8]. Besides, the inhibition of aggregation in assay [2] was -4.5% (inactive). For the same compound, the nuclei count in assay [2] amounted to 98%; in assay [3], 104%. The fluorescence slope in assay [4] is -0.601 (inactive). Besides, the NADPH fluorescence slope in assay [5] was -4.7e-05 (inactive). In addition, the slope in assay [6] is 0.00732 (inactive).
With `CN(C)c1ccc(NC(=O)c2cc3c(=O)n4ccccc4nc3n2C)cc1`, the cell count in assay [1] turned out to be 216. The inhibition in assay [1] is -10.7% (inactive); in assay [3], 52.4% (inactive); in assay [7] it was 1.6% (inactive); in assay [8], -86.3% (inactive). Also, in assay [2], the inhibition of aggregation was 4.4% (inactive). The nuclei count is 89% in assay [2] and 68.8% in assay [3]. Moreover, the fluorescence slope in assay [4] was -0.572 (inactive). Moreover, the NADPH fluorescence slope in assay [5] was -3.5e-05 (inactive). Moreover, the slope in assay [6] was 0.00472 (inactive).
In the case of `Cc1cc(C)c2c(=O)n(CC(=O)NCCCN3CCN(c4ccccc4F)CC3)sc2n1`, the cell count in assay [1] stood at 725. Besides, the inhibition in assay [1] was -2.8% (inactive); in assay [3], -81.4% (inactive); in assay [7], 12% (inactive); in assay [8] it was 34.1% (inactive). Further, the inhibition of aggregation in assay [2] was 2.8% (inactive). Also, the nuclei count was determined as 105% in assay [2] and 119% in assay [3]. Further, in assay [4], the fluorescence slope is -0.525 (inactive). Further, the NADPH fluorescence slope in assay [5] was -4.4e-05 (inactive). In addition, the slope in assay [6] was 0.00504 (inactive).
`N#CCCN1CCN(S(=O)(=O)c2ccc(S(=O)(=O)NC3CCCC3)cc2)CC1`: the cell count in assay [1] was found to be 689. Moreover, the inhibition in assay [1] is -10% (inactive); in assay [3], -2.1% (inactive); in assay [7], -1.55% (inactive); in assay [8] it was 28.4% (inactive). Also, the inhibition of aggregation in assay [2] is -6.8% (inactive). In addition, the nuclei count in assay [2] and in assay [3] was 126% throughout. Besides, the fluorescence slope in assay [4] is -0.624 (inactive). Besides, the NADPH fluorescence slope in assay [5] is -3.6e-05 (inactive). In addition, in assay [6], the slope was 0.00706 (inactive).
Consider `Cc1ccc(Cl)cc1N1CCN(C(=O)C2CCCN(S(=O)(=O)c3cnc[nH]3)C2)CC1` (centres undefined), for which the cell count in assay [1] came to 563. Further, the inhibition was 10.1% (inactive) in assay [1], -74.4% (inactive) in assay [3], -6.79% (inactive) in assay [7] and 3.89% (inactive) in assay [8]. In addition, the inhibition of aggregation in assay [2] was -1.2% (inactive). The nuclei count stood at 102% in assay [2] and 126% in assay [3]. For the same compound, in assay [4], the fluorescence slope was -0.532 (inactive). For the same compound, in assay [5], the NADPH fluorescence slope was -2.9e-05 (inactive). The slope in assay [6] was 0.00714 (inactive).
`CCCn1c(-c2ccc(F)cc2)cnc1SCC(=O)O`: the cell count in assay [1] was 431. For the same compound, the inhibition in assay [1] is 9.9% (inactive); in assay [3], -63.4% (inactive); in assay [7], 16.2% (inactive); in assay [8], 19.8% (inactive). Moreover, the inhibition of aggregation in assay [2] was -4.3% (inactive). Besides, the nuclei count in assay [2] and in assay [3] was 106% each time. In addition, the fluorescence slope in assay [4] was -0.622 (inactive). In assay [5], the NADPH fluorescence slope is -3.6e-05 (inactive). In addition, the slope in assay [6] was 0.00449 (inactive).
For `c1ccc2c(c1)c1c3n2CCNC3CCC1` (centres undefined), the cell count in assay [1] amounted to 663. In addition, the inhibition in assay [1] is -11.5% (inactive); in assay [3], -119% (inactive); in assay [7], 15.3% (inactive); in assay [8], 14% (inactive). For the same compound, the inhibition of aggregation in assay [2] is -9.5% (inactive). Also, the nuclei count is 103% in assay [2] and 102% in assay [3]. The fluorescence slope in assay [4] was -0.364 (inactive). Moreover, the NADPH fluorescence slope in assay [5] is -2e-05 (inactive). Moreover, in assay [6], the slope is 0.00436 (inactive).
